The source of these data is PubChem BioAssay (EPA / NIEHS).

Inconclusive results are not listed. Some structures have more than one record in an assay (separate samples or runs), and their calls can disagree. Activity calls are given as the source filed them. Rule for the calls: active = hit-call score of the fitted dose curve at least 0.9, where 1 is the maximum; inconclusive = response in the unintended direction; inactive = score below 0.9.

A short description of the assay: TOX21_p53_BLA_p5_viability: Viability Assessment in the Tox21 HCT-116 p53 Agonism Beta-lactamase Assay, Phase 5 (AID 2283600). The source says: TOX21_p53_BLA_p5 is a cell-based, single-readout assay that uses HCT116, a human intestinal cell line, […] in a 1536-well plate.TOX21_p53_BLA_p5_viability is an assay readout measuring cellular ATP content and detected with CellTiter-Glo Luciferase-coupled ATP quantitation.TOX21_p53_BLA_p5_viability used a type of viability reporter where loss-of-signal activity can be used to understand changes in the cell viability. Furthermore, this assay endpoint can be referred to as a secondary readout, because this assay has produced multiple assay endpoints where this one serves a viability function. To generalize the intended target to other relatable targets, this assay endpoint is annotated to the cell cycle intended target family, where the subfamily is cytotoxicity.
Thawing Method: Place 14 mL of pre-warmed thaw medium into a 15 mL of conical tub. Remove the vial of cells to be thawed from liquid nitrogen and thaw rapidly by placing at 37C in a water bath with gentle agitation for 1-2 minutes. Decontaminate the vial by wiping with 70% ethanol before opening in a biological safety cabinet. Transfer the vial contents drop-wise into 14 mL of thaw medium in a sterile 15-mL conical tub. Centrifuge cells at 900 rpm for 4 minutes and resuspend in thaw medium. Transfer contents to the T75 tissue culture flask containing Thaw Medium and place flask in a humidified 37C/5% CO2 incubator. Switch to growth medium at first passage.Propagation Method: Aspirate medium, rinse once in DPBS, add 0.25% Trypsin/EDTA and swirl to coat the cell evenly. Add an equal volume of Growth Medium to inactivate Trypsin after 2-3 minutes incubation at 37C. Centrifuge cells at 900 rpm for 4 minutes and resuspend in growth medium. Cell should be passage or fed at least twice a week.Assay Protocol: Harvest cells from culture in growth medium and resuspend in assay medium. 2.2 Dispense 4000 cells/5 uL/well into 1536-well black/clear bottom plates using a Multidrop dispenser. After the cells were incubated at 37C for 5 hours, 23 nL of compounds dissolved in DMSO were transferred to the assay plate by a PinTool resulting in a 217-fold dilution. Incubate the plates for 16 hours at 37C, 5% CO2. Add 1 uL of 6X LiveBLAzer FRET B/G (CCF4-AM) Substrate Mixture to each well using a BioRAPTR dispenser and incubate the plates at room temperature for 2 hours. Measure fluorescence intensity at 460 and 530 nm emission and 405 nm excitation by an Envision detector. Data is expressed as the ratio of 460nm/530nm emissions. Add 4 uL of Cell-titer Glo to each well using BioRAPTR and incubate the plates at room temperature for […]. For cell viability readout that measures cytotoxicity, 4 ul/well of CellTiter-Glo reagent was added into the assay plates using a Flying Reagent Dispenser. After 30 min incubation at room temperature, the luminescence intensity in the plates was measured using a ViewLux plate reader.
Turning to `CC(C)=CCC/C(C)=C/COC=O`, the outcome was inactive. As to `CO[Si](C)(OC)c1ccccc1`, the call was inactive. In general, AC50 refers to the midpoint of the concentration-response curve, whichever way the signal moves. Consider `Cc1ccc(O)c(C(C)(C)C)c1`, for which the outcome was inactive and the AC50 was 42.9 µM (active). Regarding `Nc1ccc(S(N)(=O)=O)cc1`, the compound was classed as inactive. `O=P(c1ccccc1)(c1ccccc1)c1ccccc1`: the compound was called inactive. Still for that read-out and setting: the entry for `COC(=O)c1ccc(C)cc1` is “inactive”; for `C=COCCOCCOCCOC=C` it is “inactive”; for `CCCCCCCCCCCCSC` it is “inactive”. With `CNCCCC12CCC(c3ccccc31)c1ccccc12`, the compound was called inactive and the AC50 is 70.2 µM (active). As for `CC(=O)[C@H]1CC[C@H]2[C@@H]3CC=C4C[C@@H](O)CC[C@]4(C)[C@H]3CC[C@]12C`, the call was inactive. The same measure, in the same setting: the entry for `CCCCCCCCCOC(C)=O` is “inactive”; for `Cc1ccccc1C=O` it is “inactive”; for `BrC1CCC(Br)C(Br)CCC(Br)C(Br)CCC1Br` (stereo not given) it is “inactive”.

With `O=C(Nc1ccccc1)c1cc([N+](=O)[O-])ccc1Cl`, the compound was classed as inactive. The same measure, in the same setting: then `CC(C)c1ccc(C(C)C)cc1`, with “inactive”; and `O=C1CCCCCCCCCCCCCCO1`, with “inactive”; and `CC1CC(OC(=O)c2ccccc2O)CC(C)(C)C1` (stereo not given), with “inactive”. Take `CC(O)C(C)O` (stereo not given): the compound was called inactive.

As for `CC(=O)[O][Al][O]C(C)=O`, the outcome was inactive. On to `Cc1ccc(C=O)s1`, for which the compound was classed as inactive.

For the compound `CNC(=O)Oc1ccc2c(c1)[C@]1(C)CCN(C)[C@@H]1N2C`, the compound was called inactive. `C=CCOc1nc(OCC=C)nc(OCC=C)n1`: the compound was called inactive. In the case of `ClCCCl`, the call was inactive. As to `CCCCCCCCCCCCCOS(=O)(=O)O`, the concentration at half-maximal activity (AC50) is 66.6 µM (active). Same read-out and setting: the figure for `CC(CN1c2ccccc2Sc2ccccc21)N(C)C` (stereo not given) is 39.8 µM (active); for `CCCc1c(OCCCOc2ccc(OCC(=O)O)cc2)ccc(C(C)=O)c1O` it is 65.8 µM (active). For the compound `CC[Si](OC(C)=O)(OC(C)=O)OC(C)=O`, the result was inactive. For `CNCCO`, the compound was called inactive. `CC(C)C(C)(C)C(C)(C)C(C)(C)S`: the compound was called inactive.

In the case of `CC(C)c1cccc(O)c1`, the compound was classed as inactive.

Consider `COc1ccc(O)cc1`, for which the compound was called inactive. In the case of `O=C1CCc2ccccc2O1`, the compound was classed as inactive.

Take `O=C1C(c2[nH]c3ccc(S(=O)(=O)O)cc3c2O)=Nc2ccc(S(=O)(=O)O)cc21`: the compound was classed as inactive. The same measure, in the same setting: then `COC(C)CCO` (stereo not given), with “inactive”. The same measure, in the same setting: the entry for `CCCC/C=C\CCCCCCCCCC=O` is “inactive”; for `CC(C)(C)C(=O)c1ccccc1` it is “inactive”; for `NCCCCCCN` it is “inactive”. On the same count and under the same terms, the entry for `CCCCCC(CO)CCC` (stereo not given) is “inactive”.
